B1: PhoQ; a variant is named by its letters at X, in order, P23837 (parent)
chain: MKKLLRLFFPLSLRVRFLLATAAVVLVLSLAYGMVALIGYSVSFDKTTFRLLRGESNLFYTLAKWENNKLHVELPENIDKQSPTMTLIYDENGQLLWAQRDVPWLMKMIQPDWLKSNGFHEIEADVNDTSLLLSGDHSIQQQLQEVREDDDDAEMTHSVAVNVYPATSRMPKLTIVVVDTIPVELKSSYMVWSWFIYVLSANLLLVIPLLWVAAWWSLRPIEALAKEVRELEEHNRELLNPATTRELTSLVRNLNRLLKSERERYDKYRTTLTDLTHSLKTPLXXLQXXLRSLRSEKMSVSDAEPVMLEQISRISQQIGYYLHRASMRGGTLLSRELHPVAPLLDNLTSALNKVYQRKGVNISLDISPEISFVGEQNDFVEVMGNVLDNACKYCLEFVEISARQTDEHLYIVVEDDGPGIPLSKREVIFDRGQRVDTLRPGQGVGLAVAREITEQYEGKIVAGESMLGGARMEVIFGRQHSAPKDE

In all, about 140,000 sequences were measured (“enrichment ratio after two sorts for PhoP signalling”: median about 0, highest 2% from about 11 on). The entries come from a sample that favours the highest values as a whole. Some results are limits rather than exact numbers.

The variants in the experiment derive from B1. As to the kind of experiment: enrichment ratio after two sorts for PhoP signalling (ratio (wild type AVST 3.29)); higher = more functional. The following applies: with PhoP (E. coli).
Take RQGA: the enrichment ratio was no more than 0.25.

For the variant FECY, the enrichment ratio was no more than 0.25.

As for KYKH, the enrichment ratio is no more than 0.25.

On to YIRN, for which the enrichment ratio is no more than 0.25.

Regarding FEWK, the enrichment ratio is no more than 0.25.

For the variant FYPG, the enrichment ratio was no more than 0.25.

With EFYK, the enrichment ratio was no more than 0.25.

For the variant IDSN, the enrichment ratio was no more than 0.25.

On to AILV, for which the enrichment ratio is 5.12.

Regarding VFLV, the enrichment ratio is no more than 0.25.

In the case of KCLV, the enrichment ratio is no more than 0.25.

As for ANLV, the enrichment ratio is 14.1.

In the case of AHLV, the enrichment ratio amounted to 1.12.

As to AYLV, the enrichment ratio came to 3.08.

Regarding QCLV, the enrichment ratio stood at 1.13.

For the variant MKLV, the enrichment ratio was determined as 9.89.

GCLV: the enrichment ratio worked out at 14.5.

For the variant AKLV, the enrichment ratio amounted to 16.2.

For the variant VCLV, the enrichment ratio was 13.

With VYLV, the enrichment ratio was no more than 0.25.

As to RCEW, the enrichment ratio is no more than 0.25.

Take VEQN: the enrichment ratio was no more than 0.25.

For PFRI, the enrichment ratio was no more than 0.25.

For SNAR, the enrichment ratio was no more than 0.25.

In the case of LYVG, the enrichment ratio is no more than 0.25.

For WLGW, the enrichment ratio is no more than 0.25.

For the variant IFLV, the enrichment ratio was no more than 0.25.

Regarding ICLV, the enrichment ratio was 18.8.

Take TKLV: the enrichment ratio came to 23.3.

As for KALV, the enrichment ratio is no more than 0.25.

For the variant YALV, the enrichment ratio came to 11.1.

In the case of TPLV, the enrichment ratio is no more than 0.25.

As to IILV, the enrichment ratio was 1.58.

For the variant SRLV, the enrichment ratio came out at 0.905.

Turning to HKLV, the enrichment ratio worked out at 0.341.

Turning to SNLV, the enrichment ratio was found to be 15.8.

AALV: the enrichment ratio is 12.9.

Take KKLV: the enrichment ratio is no more than 0.25.

With EKVF, the enrichment ratio was no more than 0.25.

As to HDKH, the enrichment ratio is no more than 0.25.

For the variant VLRH, the enrichment ratio is no more than 0.25.

In the case of RKNR, the enrichment ratio was no more than 0.25.

For SYSF, the enrichment ratio was no more than 0.25.

On to DGQH, for which the enrichment ratio is no more than 0.25.

For the variant YPAE, the enrichment ratio is no more than 0.25.

Consider NFWK, for which the enrichment ratio is no more than 0.25.

Turning to MMNV, the enrichment ratio was no more than 0.25.

Turning to GNLV, the enrichment ratio is 11.9.

For WILV, the enrichment ratio is no more than 0.25.

As to IPLV, the enrichment ratio is no more than 0.25.

In the case of GILV, the enrichment ratio was determined as 10.9.

With IALV, the enrichment ratio stood at 13.1.

Turning to GSLV, the enrichment ratio is 17.9.

Regarding LNLV, the enrichment ratio was no more than 0.25.

With NALV, the enrichment ratio was no more than 0.25.

Take GSHK: the enrichment ratio was no more than 0.25.

For QWMF, the enrichment ratio was no more than 0.25.

With VRHG, the enrichment ratio is no more than 0.25.

Regarding GYNH, the enrichment ratio was no more than 0.25.

On to TDKY, for which the enrichment ratio is no more than 0.25.

TGYH: the enrichment ratio amounted to 1.03.

On to IQEV, for which the enrichment ratio is no more than 0.25.

PSYQ: the enrichment ratio is 1.11.

AMVW: the enrichment ratio was determined as 11.8.

Take AMTS: the enrichment ratio was found to be 13.9.

AWHD: the enrichment ratio came out at 24.7.

With ACNH, the enrichment ratio is no more than 0.25.

Turning to AMWI, the enrichment ratio was no more than 0.25.

Take NMVW: the enrichment ratio was no more than 0.25.

With PWHD, the enrichment ratio is no more than 0.25.

For the variant AITS, the enrichment ratio came out at 9.53.

Take LWHD: the enrichment ratio was no more than 0.25.

For ACTH, the enrichment ratio stood at 2.87.

For the variant VLVW, the enrichment ratio is no more than 0.25.

Take ACGH: the enrichment ratio was 13.6.

Consider SCPW, for which the enrichment ratio was no more than 0.25.

Consider KEAN, for which the enrichment ratio is no more than 0.25.

Turning to YKMT, the enrichment ratio turned out to be 0.253.

On to GVMF, for which the enrichment ratio was 2.88.

Turning to MYDC, the enrichment ratio is no more than 0.25.

For VHEE, the enrichment ratio is no more than 0.25.

MGNK: the enrichment ratio was no more than 0.25.

For EGFI, the enrichment ratio was no more than 0.25.

As for EGVD, the enrichment ratio was no more than 0.25.

As to QFHL, the enrichment ratio is no more than 0.25.

WTPV: the enrichment ratio is no more than 0.25.

Regarding FCGM, the enrichment ratio was no more than 0.25.

For the variant WFML, the enrichment ratio was no more than 0.25.

On to GWCM, for which the enrichment ratio was no more than 0.25.

With QTWG, the enrichment ratio is no more than 0.25.

Consider AKTI, for which the enrichment ratio came out at 23.6.

With AMTD, the enrichment ratio was no more than 0.25.

For the variant AMGD, the enrichment ratio came to 11.5.

Regarding AMGH, the enrichment ratio is 51.

For AMYD, the enrichment ratio is no more than 0.25.

Turning to KKTC, the enrichment ratio is no more than 0.25.

On to AIFC, for which the enrichment ratio was no more than 0.25.

Take AIGH: the enrichment ratio was 2.15.

AKTD: the enrichment ratio is no more than 0.25.

On to AMTH, for which the enrichment ratio amounted to 0.411.

Turning to KKTI, the enrichment ratio was no more than 0.25.

On to AITC, for which the enrichment ratio turned out to be 19.

As for DKAP, the enrichment ratio was no more than 0.25.

Turning to KDMR, the enrichment ratio was no more than 0.25.

Take TRNK: the enrichment ratio was no more than 0.25.

With HVKY, the enrichment ratio is no more than 0.25.

In the case of PFRW, the enrichment ratio was no more than 0.25.

Take KMGT: the enrichment ratio was no more than 0.25.

With QKFN, the enrichment ratio was no more than 0.25.

As for RPYD, the enrichment ratio is no more than 0.25.

Turning to AMTI, the enrichment ratio turned out to be 11.6.

With AMVA, the enrichment ratio was no more than 0.25.

Regarding AMWM, the enrichment ratio was no more than 0.25.

For the variant AKTC, the enrichment ratio was determined as 30.2.

AKFC: the enrichment ratio was no more than 0.25.

With AMPM, the enrichment ratio is no more than 0.25.

As for AMIM, the enrichment ratio is 29.3.

With AMVQ, the enrichment ratio was found to be 13.1.

As to NMVQ, the enrichment ratio is no more than 0.25.

With AKTK, the enrichment ratio was no more than 0.25.

As for AITI, the enrichment ratio was 10.7.

Turning to NMTI, the enrichment ratio was no more than 0.25.

As for DMSC, the enrichment ratio is no more than 0.25.

For KPPG, the enrichment ratio is no more than 0.25.

Consider MFQM, for which the enrichment ratio was no more than 0.25.

In the case of IEMM, the enrichment ratio was no more than 0.25.

Take MKCV: the enrichment ratio is no more than 0.25.

As to WYPM, the enrichment ratio is no more than 0.25.

Turning to IISF, the enrichment ratio was no more than 0.25.

For the variant KMPW, the enrichment ratio was no more than 0.25.

With LYRY, the enrichment ratio is no more than 0.25.

Take PGVK: the enrichment ratio is no more than 0.25.

Take AMFC: the enrichment ratio was no more than 0.25.

As to AMAQ, the enrichment ratio was 12.1.

For the variant NMGQ, the enrichment ratio is no more than 0.25.

AHGQ: the enrichment ratio is no more than 0.25.

For AKAQ, the enrichment ratio was 7.28.

AMNK: the enrichment ratio was no more than 0.25.

As to AMTC, the enrichment ratio came to 20.7.

For the variant NMAQ, the enrichment ratio is no more than 0.25.

On to AMGQ, for which the enrichment ratio amounted to 13.7.

On to HQSV, for which the enrichment ratio was no more than 0.25.

On to LFRC, for which the enrichment ratio was no more than 0.25.

For PWKY, the enrichment ratio is no more than 0.25.

Turning to DPKV, the enrichment ratio is no more than 0.25.

Regarding TIQF, the enrichment ratio stood at 9.01.

In the case of SAIN, the enrichment ratio was 11.8.

With NAIN, the enrichment ratio was no more than 0.25.

For EQIN, the enrichment ratio was no more than 0.25.

KAIN: the enrichment ratio is no more than 0.25.

As for SGIN, the enrichment ratio was found to be 11.4.

Turning to SRIN, the enrichment ratio was no more than 0.25.

In the case of SCIN, the enrichment ratio turned out to be 0.637.

Turning to TGIN, the enrichment ratio is no more than 0.25.

As to SQIN, the enrichment ratio was determined as 12.8.

Take VAML: the enrichment ratio came to 7.99.

KNIR: the enrichment ratio is no more than 0.25.

For SWRM, the enrichment ratio is no more than 0.25.

For TMWP, the enrichment ratio was no more than 0.25.

On to SLWP, for which the enrichment ratio was no more than 0.25.

Take DKCH: the enrichment ratio is no more than 0.25.

As for VWNG, the enrichment ratio is no more than 0.25.

With ADSY, the enrichment ratio was no more than 0.25.

As for AGSY, the enrichment ratio came to 14.7.

Turning to AISY, the enrichment ratio is 5.51.

Turning to AKSY, the enrichment ratio was 2.91.

As to AQSY, the enrichment ratio was 12.7.

Regarding RGSY, the enrichment ratio was no more than 0.25.

With GGSY, the enrichment ratio was no more than 0.25.

With TGSY, the enrichment ratio is 15.9.

Turning to AHSY, the enrichment ratio is no more than 0.25.

For the variant DTDV, the enrichment ratio is no more than 0.25.

As for WMKH, the enrichment ratio is no more than 0.25.

As to MNKP, the enrichment ratio is no more than 0.25.

For RIYR, the enrichment ratio is no more than 0.25.

Consider FFTK, for which the enrichment ratio was no more than 0.25.

On to WFGI, for which the enrichment ratio was no more than 0.25.

With HTNW, the enrichment ratio is no more than 0.25.

Regarding KLTI, the enrichment ratio was no more than 0.25.

KAGV: the enrichment ratio was no more than 0.25.

Regarding MSHV, the enrichment ratio was 17.4.

Take MSGV: the enrichment ratio worked out at 13.8.

For MSHF, the enrichment ratio was 2.07.

For MRHV, the enrichment ratio was no more than 0.25.

For the variant KSGV, the enrichment ratio is no more than 0.25.

Consider SEQA, for which the enrichment ratio was no more than 0.25.

On to GVVG, for which the enrichment ratio was no more than 0.25.

On to LEYW, for which the enrichment ratio is no more than 0.25.

As to RSAR, the enrichment ratio is no more than 0.25.

For the variant EASM, the enrichment ratio was no more than 0.25.

Regarding TSLQ, the enrichment ratio was 16.4.

On to FALQ, for which the enrichment ratio came out at 7.48.

Consider FQLQ, for which the enrichment ratio is 17.7.

For FIMQ, the enrichment ratio is no more than 0.25.

As for WILQ, the enrichment ratio is no more than 0.25.

Consider MALQ, for which the enrichment ratio was 13.1.

Regarding FITA, the enrichment ratio is no more than 0.25.

With FDLQ, the enrichment ratio was no more than 0.25.

FPLQ: the enrichment ratio is no more than 0.25.

NSLQ: the enrichment ratio was found to be 0.291.

In the case of MPLQ, the enrichment ratio was no more than 0.25.

With FILQ, the enrichment ratio was found to be 11.5.

Values taken from a collection of fitness landscapes (doi:10.1126/science.1257360).
